Assay results: article PMC5540273 (PLoS ONE, 2017)

Columns and labels:
Settings in all cases: concentration: 1 μM, replicates: in singlicate; n = 1
YANK1 = test system: T1, YANK1
T1 construct: gene STK32A

YANK2 = test system: T2, YANK2
T2 construct: gene STK32B

YANK3 = test system: T3, YANK3
T3 construct: gene STK32C

YES = test system: T4, YES
T4 construct: gene YES1

YSK1 = test system: T5, YSK1
T5 construct: gene STK25

YSK4 = test system: T6, YSK4
T6 construct: gene MAP3K19

ZAK = test system: ZAK
ZAP70 = test system: ZAP70
p38-alpha = test system: T7, p38-alpha
T7 construct: gene MAPK14

p38-beta = test system: T8, p38-beta
T8 construct: gene MAPK11
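Also: KINOMEscan kinase panel screen.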

Compound | %Inh (YANK1) [%] | %Inh (YANK2) [%] | %Inh (YANK3) [%] | %Inh (YES) [%] | %Inh (YSK1) [%] | %Inh (YSK4) [%] | %Inh (ZAK) [%] | %Inh (ZAP70) [%] | %Inh (p38-alpha) [%] | %Inh (p38-beta) [%]
Nc1nc(N)c2nc(-c3ccccc3)[nH]c2n1 [SKF-12778] | 0 | 1 | 13 | 11 | 0 | 68 | 22 | 14 | 0 | 7
COc1cc2ncn(-c3cc(OCc4ccc(S(C)(=O)=O)cc4)c(C(N)=O)s3)c2cc1OC [GW869979] | 7 | 0 | 0 | 28 | 0 | 57 | 0 | 17 | 1 | 1
COc1ccc(Nc2nccc(N3CCC(NS(=O)(=O)c4ccc(NC(C)=O)cc4)C3)n2)cc1 (centres unmarked) [GSK1379729] | 8 | 3 | 0 | 10 | 0 | 1 | 24 | 0 | 82 | 17
CCS(=O)c1ccc(-c2coc3ccc(-c4nnc(C)o4)cc23)cc1 (centres unmarked) | 5 | 11 | 0 | 0 | 0 | 15 | 8 | 0 | 0 | 5
COc1cc(Nc2nccc(N3CCC(NC(=O)C4COc5ccccc5O4)C3)n2)cc(OC)c1OC (centres unmarked) [GSK1379761] | 9 | 0 | 19 | 27 | 0 | 8 | 14 | 0 | 26 | 0
COc1ccc(-c2cc3c(C)nc(N)nc3n([C@H]3CC[C@H](O)CC3)c2=O)cn1 | 0 | 0 | 0 | 0 | 0 | 0 | 0 | 0 | 0 | 0
Cc1cc(Nc2nc(-c3cccc(C)n3)nc3ccccc23)ccn1 [GW872411] | 0 | 0 | 0 | 0 | 0 | 0 | 0 | 0 | 20 | 0
Cc1cccc(-c2cc(-c3c[nH]nc3-c3ccccn3)ccn2)c1 [GW679395] | 0 | 0 | 15 | 29 | 0 | 36 | 0 | 0 | 47 | 0
